# Results from PubChem BioAssay AID2313 (Broad Institute, 2010).
# In all, about 22,000 compounds went through this assay and about 460 (2.1%) were called active. Roughly 2% stayed inconclusive and do not appear here. The sample holds actives, similar compounds and a random draw of the others, so the mix is not that of the screen.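 Rule for the calls: active = mean inhibition across valid replicates above about 65% (limit read from the data); inconclusive = mean under the limit, yet half or more replicates past it; inactive = the rest.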
# Test: Shh-driven Gli reporter inhibition – luminescence, Shh-LIGHT2 cells, Gli-luciferase, primary screen (AID 2313);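 note: pathway switched on by Shh-conditioned medium diluted 1 in 25 in low serum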
# Settings: 30 h, active compounds read high
row,SMILES,inhibition
1,Cc1cc(C(=O)Nc2cccc3c2O[C@@H](CN(C)Cc2ccncc2)[C@@H](C)CN([C@@H](C)CO)C3=O)n(C)n1,-8.53% (inactive)
2,C[C@H]1CN([C@@H](C)CO)C(=O)Cc2cc(NC(=O)Nc3ccccc3)ccc2O[C@H]1CN(C)S(=O)(=O)c1cn(C)cn1,-32.8% (inactive)
3,C[C@H](CO)N1C[C@H](C)[C@H](CN(C)C(=O)Nc2ccc(C(F)(F)F)cc2)Oc2ccc(N(C)C)cc2CC1=O,-27.1% (inactive)
4,C[C@@H]1CN([C@H](C)CO)C(=O)Cc2cc(N(C)C)ccc2O[C@H]1CN(C)S(C)(=O)=O,-5.86% (inactive)
5,CC(C)(C)c1ccc(Cn2c(=N)n(CC(=O)O)c3ccccc32)cc1,-5.52% (inactive)
6,Cc1ccc(S(=O)(=O)N(C)C[C@@H]2Oc3c(NC(=O)Nc4c(C)noc4C)cccc3C(=O)N([C@@H](C)CO)C[C@@H]2C)cc1,-32.7% (inactive)
7,Cc1ccc(NC(=O)CC(=O)Nc2ccc(C)cc2)cc1,-21.5% (inactive)
8,Cc1ccc(S(=O)(=O)Nc2ccc3c(c2)C(=O)N([C@H](C)CO)C[C@@H](C)[C@H](CN(C)Cc2ccccc2)O3)cc1,15.5% (inactive)
9,C[C@H](CO)N1C[C@H](C)[C@@H](CN(C)Cc2ccccc2)Oc2ccc(NC(=O)CCCN(C)C)cc2C1=O,-0.759% (inactive)
10,Oc1ccc(CN2CCCC2)c2cccnc12,85% (active)
11,C[C@@H]1CCCCO[C@H](CN(C)S(=O)(=O)c2ccc(Cl)cc2)[C@@H](C)CN([C@H](C)CO)C(=O)c2cc(NC(=O)Nc3ccc4c(c3)OCO4)ccc2O1,-3.15% (inactive)
12,Cc1noc(C)c1NC(=O)Nc1ccc2c(c1)C(=O)N([C@H](C)CO)C[C@H](C)[C@H](CN(C)Cc1ccncc1)OCCCC[C@@H](C)O2,0.0543% (inactive)
13,C[C@H](CO)N1C[C@H](C)[C@H](CN(C)C(=O)NC2CCCCC2)Oc2c(NC(=O)C3CC3)cccc2C1=O,-11.9% (inactive)
14,COc1ccc(NC(=O)N(C)C[C@@H]2OCCCC[C@@H](C)Oc3ccc(NS(=O)(=O)c4c(C)noc4C)cc3C(=O)N([C@H](C)CO)C[C@@H]2C)cc1,-43% (inactive)
15,C[C@@H]1CN([C@H](C)CO)C(=O)c2cccc(NS(=O)(=O)c3ccc(Cl)cc3)c2O[C@H]1CN(C)C(=O)NC1CCCCC1,-17% (inactive)
16,C[C@@H]1CN([C@@H](C)CO)C(=O)c2cccc(NC(=O)c3cnccn3)c2O[C@H]1CN(C)S(=O)(=O)c1cccs1,36.2% (inactive)
17,CC1(C)CC[C@@]2(C(=O)O)C(C1)C1=CCC3[C@@]4(C)CC[C@H](O)C(C)(C)C4CC[C@@]3(C)[C@]1(C)C[C@H]2O (stereo not given in full),-24.6% (inactive)
18,COc1c2c(cc3occ(-c4ccc5c(c4)OCO5)c(=O)c13)OC(C)(C)C=C2,79.6% (active)
19,C[C@H]1CN([C@@H](C)CO)C(=O)Cc2cc(NC(=O)Cc3ccccc3)ccc2O[C@@H]1CN(C)S(=O)(=O)c1ccc(Cl)cc1,22.7% (inactive)
20,COc1ccc(NC(=O)Nc2ccc3c(c2)CC(=O)N([C@H](C)CO)C[C@H](C)[C@H](CN(C)Cc2ccncc2)O3)cc1,32.2% (inactive)
21,C[C@@H]1CN([C@H](C)CO)C(=O)Cc2cc(NC(=O)Nc3ccccc3)ccc2O[C@H]1CN(C)Cc1ccc(Cl)c(Cl)c1,-42% (inactive)
22,Cc1cc(C)n2nc(-c3ccc(C(C)(C)C)cc3)cc2n1,-92.6% (inactive)

row,SMILES,inhibition
1,COc1ccc(S(=O)(=O)N(C)C[C@H]2Oc3ccc(NC(=O)Nc4c(C)noc4C)cc3C(=O)N([C@@H](C)CO)C[C@@H]2C)cc1,14.6% (inactive)
2,O=C1C(c2ccccc2)CCCC1c1ccccc1 (stereo not given),22.1% (inactive)
3,O=C(Cn1c(=O)n(-c2ccccc2)c(=O)c2cc(-c3ccccc3)sc21)c1cccs1,-31.1% (inactive)
4,C[C@@H]1CN([C@H](C)CO)C(=O)c2cccc(NS(=O)(=O)c3ccc(Cl)cc3)c2O[C@@H]1CN(C)Cc1ccc(Oc2ccccc2)cc1,23.8% (inactive)
5,Cc1ccc(S(=O)(=O)Nc2cccc3c2O[C@@H](CN(C)S(=O)(=O)c2c(C)noc2C)[C@@H](C)CN([C@H](C)CO)C3=O)cc1,-7.42% (inactive)
6,Cc1ccc(OCc2n[nH]c(=S)n2C2CCCCC2)c2c1CCC2,9.84% (inactive)
7,COc1ccc(NC(=O)N(C)C[C@@H]2Oc3c(NC(=O)c4ccc(-c5nccs5)cc4)cccc3C(=O)N([C@H](C)CO)C[C@@H]2C)cc1,20.7% (inactive)
8,Cc1ccc(Nc2nc(C)cc(C)c2C(N)=O)cc1,-37.3% (inactive)
9,C=C1C2=CC(=O)O[C@@H](c3ccoc3)[C@]2(C)CCC1[C@@]1(C)C=CC(=O)C(C)(C)[C@@H]1CC(=O)OC (stereo not given in full),-0.584% (inactive)
10,C[C@@H]1CCCCO[C@@H](CN(C)C(=O)CCC(F)(F)F)[C@@H](C)CN([C@H](C)CO)C(=O)c2cc(NC(=O)Nc3ccccc3)ccc2O1,-0.845% (inactive)
11,C[C@@H]1CN([C@H](C)CO)C(=O)Cc2cc(NS(C)(=O)=O)ccc2O[C@H]1CN(C)S(=O)(=O)c1ccccc1,-3.98% (inactive)
12,C[C@@H]1CCCCO[C@H](CN(C)C(=O)Nc2cccc3ccccc23)[C@@H](C)CN([C@H](C)CO)C(=O)c2cc(NC(=O)Nc3ccc4c(c3)OCO4)ccc2O1,-3.94% (inactive)
13,COc1ccc(NC(=O)N(C)C[C@@H]2Oc3c(NC(=O)NC4CCCCC4)cccc3C(=O)N([C@H](C)CO)C[C@H]2C)cc1,-15.5% (inactive)
14,C[C@H]1CN([C@@H](C)CO)C(=O)Cc2cc(N(C)C)ccc2O[C@@H]1CN(C)Cc1ccc(-c2ccccc2)cc1,33.2% (inactive)
15,C[C@@H]1CN([C@H](C)CO)C(=O)c2cccc(NC(=O)NC3CCCCC3)c2O[C@@H]1CN(C)CC1CCCCC1,23.2% (inactive)
16,CC(C)NC(=O)N(C)C[C@@H]1Oc2c(NC(=O)c3cnccn3)cccc2C(=O)N([C@@H](C)CO)C[C@@H]1C,2.03% (inactive)
17,Cc1ccc(S(=O)(=O)Nc2cccc3c2O[C@@H](CN(C)S(=O)(=O)c2ccc(C)cc2)[C@H](C)CN([C@@H](C)CO)C3=O)cc1,-18.7% (inactive)
18,C[C@H]1CN([C@@H](C)CO)C(=O)Cc2cc(NS(=O)(=O)c3cccs3)ccc2O[C@H]1CN(C)Cc1ccncc1,-17.7% (inactive)
19,Cc1ccc(S(=O)(=O)Nc2ccc3c(c2)C(=O)N([C@H](C)CO)C[C@H](C)[C@H](CN(C)S(=O)(=O)c2ccc(F)cc2)OCCCC[C@@H](C)O3)cc1,-17.8% (inactive)
20,COC(=O)c1sc(SC)c(-c2ccn(S(=O)(=O)c3ccc(Cl)cc3)n2)c1C,14.7% (inactive)
21,CC(C)NC(=O)N(C)C[C@@H]1Oc2ccc(NS(=O)(=O)c3cn(C)cn3)cc2C(=O)N([C@@H](C)CO)C[C@@H]1C,8% (inactive)
22,Cc1ccc2nc(C)c3c(c2c1)N(c1ccccc1)CC3,34.9% (inactive)

row,SMILES,inhibition
1,C[C@H](CO)N1C[C@H](C)[C@@H](CN(C)C(=O)Nc2ccc3c(c2)OCO3)Oc2c(cccc2N(C)C)C1=O,-27% (inactive)
2,C[C@@H]1CCCCO[C@H](CN(C)C(=O)NC2CCCCC2)[C@@H](C)CN([C@H](C)CO)C(=O)c2cc(NS(C)(=O)=O)ccc2O1,-30.2% (inactive)
3,Cc1ccc(S(=O)(=O)Nc2ccc3c(c2)C(=O)N([C@H](C)CO)C[C@H](C)[C@@H](CN(C)S(=O)(=O)c2cccs2)O3)cc1,-5.89% (inactive)
4,C[C@@H]1CN([C@H](C)CO)C(=O)c2cc(NC(=O)CCN3CCOCC3)ccc2O[C@H]1CN(C)Cc1ccc(Oc2ccccc2)cc1,-15% (inactive)
5,COc1ccc(NC(=O)Nc2cccc3c2O[C@H](CN(C)Cc2ccc(Cl)c(Cl)c2)[C@H](C)CN([C@@H](C)CO)C3=O)cc1,51.9% (inactive)
6,O=C(CCCCn1cnc2ccccc21)c1ccccc1,-10.1% (inactive)
7,COc1ccc(S(=O)(=O)N(C)C[C@@H]2OCCCC[C@@H](C)Oc3ccc(NS(C)(=O)=O)cc3C(=O)N([C@H](C)CO)C[C@@H]2C)cc1,54.6% (inactive)
8,Cc1ccc(S(=O)(=O)N(C)C[C@H]2Oc3ccc(NC(=O)C4CC4)cc3C(=O)N([C@H](C)CO)C[C@H]2C)cc1,2.25% (inactive)
9,C[C@@H]1CN([C@H](C)CO)C(=O)Cc2cc(NS(=O)(=O)c3ccc(Cl)cc3)ccc2O[C@@H]1CN(C)C,-10.8% (inactive)
10,COc1ccc(NC(=O)Nc2ccc3c(c2)C(=O)N([C@@H](C)CO)C[C@H](C)[C@H](CN(C)CC2CCCCC2)O3)cc1,-5.89% (inactive)
11,COc1ccc(NC(=O)Nc2ccc3c(c2)CC(=O)N([C@@H](C)CO)C[C@@H](C)[C@@H](CN(C)Cc2ccc(Cl)c(Cl)c2)O3)cc1,38.8% (inactive)
12,Cc1ccc(S(=O)(=O)Nc2cccc3c2O[C@H](CN(C)S(=O)(=O)c2cn(C)cn2)[C@H](C)CN([C@H](C)CO)C3=O)cc1,21.4% (inactive)
13,CC[N+]1=C(C)C(C)(C)c2cc(-c3ccccc3)ccc21,32.5% (inactive)
14,C[C@@H]1CN([C@H](C)CO)C(=O)c2cccc(NC(=O)Nc3cccc4ccccc34)c2O[C@@H]1CN(C)Cc1ccccc1,0.787% (inactive)
15,CCCN(C)C[C@@H]1OCCCC[C@@H](C)Oc2ccc(NC(=O)CCCN(C)C)cc2C(=O)N([C@H](C)CO)C[C@@H]1C,-7.4% (inactive)
16,COc1ccc(NC(=O)N(C)C[C@@H]2Oc3c(NC(=O)Nc4cccc5ccccc45)cccc3C(=O)N([C@@H](C)CO)C[C@H]2C)cc1,3.07% (inactive)
17,C[C@H]1CN([C@@H](C)CO)C(=O)c2cccc(NC(=O)c3ccncc3)c2O[C@H]1CN(C)C,-21.4% (inactive)
18,COc1ccc(S(=O)(=O)N(C)C[C@H]2Oc3c(NC(=O)Nc4ccc5c(c4)OCO5)cccc3C(=O)N([C@H](C)CO)C[C@@H]2C)cc1,18.1% (inactive)
19,Cc1cccc(NC(=O)c2ccc(C)c(S(=O)(=O)N3CCCC3)c2)c1,-48.9% (inactive)
20,O=c1c2ccccc2c(-c2ccccc2)nn1Cc1ccccc1,9.85% (inactive)
21,S=c1nc2c(cnn2-c2ccccc2)c(Nc2ccccc2)[nH]1,-7.49% (inactive)
